This is an account of results in PubChem BioAssay (NCI).

About 83,000 compounds went through this panel and 20% of them were active in at least one assay; those are over-represented in the sample as a whole.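 Activity criterion: percent growth below 10, measured after cells in 96-well plates were exposed to a single compound concentration for 48 hours.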 Values without a mark were called inactive. The source made the active and inactive calls.

What all share (assay): NCI-60 one-dose screen, 48 h (100 = growth as untreated, 0 = no growth, -100 = all killed)
Common to all, as to settings: 10 µM unless noted

In assay [1] the test system is T-47D breast.
The subject of assay [2] is BT-549 breast.
In assay [3] the test system is MDA-MB-435 melanoma.
The test system of assay [4] is SW-620 colon.
Assay [5] deals with MCF7 breast.
For assay [6], the system named is HCT-116 colon.
In assay [7] the test system is HCC-2998 colon.
Assay [8] deals with KM12 colon.

For `COc1ccc(OC)c([C@H]2c3[nH]c4ccccc4c3C[C@H]3C(=O)N(CCCCCCC(=O)NO)CC(=O)N23)c1`, the growth is 65% in assay [1]; 107% in assay [2]; 85% in assay [3]; 72.5% in assay [4]; 72.2% in assay [5]; 66.8% in assay [6]. Further, the results for the growth in assay [7] and in assay [8] were 99.9% and 91.7%, respectively.

`COc1ccc2c(c1)oc1c3[nH]c4ccccc4c3c3c(c21)C(=O)N(O)C3=O`: the growth in assay [1] is 10.8%; in assay [2], 40.9%; in assay [3], 53.2%; in assay [4], 34.3%; in assay [5], 15.7%; in assay [6], 21.5%. Moreover, the growth in assay [7] is 84.7%; in assay [8], 48%.

As for `Clc1ccc(-c2csc(Nc3cccc(Nc4csc(-c5ccc(Cl)cc5)n4)c3)n2)cc1`, the growth in assay [1] is 26.8%; in assay [2], 112%; in assay [3], 88.6%; in assay [4] it was 86.6%; in assay [5], 60.7%; in assay [6] it was 67.2%. Also, the values for the growth in assay [7] and in assay [8] were 89.3% and 67.6%, respectively.

Turning to `O=C(CN1C(=O)CSC1=O)Nc1ccc(C(=O)/C=C/c2cc3ccccc3nc2Cl)cc1`, the growth in assay [1] is 58.7%; in assay [2] it was 66.1%; in assay [3], 25.6%; in assay [4], 95.6%; in assay [5] it was 12.5%; in assay [6] it was -45.5% (active). The growth is 82.1% in assay [7] and 62.2% in assay [8].

On to `C=C(C)[C@@H]1CC[C@]2(C)[C@H](CC=C3[C@@H]4CC(C)(C)CC[C@]4(C(=O)NCC#CCN4CCN(C)CC4)CC[C@]32C)[C@@]1(C)CCC#N`, for which the growth is 61.7% in assay [1]; 69.3% in assay [2]; 24.2% in assay [3]; 43.8% in assay [4]; 27% in assay [5]; 17.5% in assay [6]. Also, the growth in assay [7] is 55.2%; in assay [8], 43.6%.

As to `O=C(/C=C1\C=CN(CCCCO)c2ccccc21)n1ccc2ccccc21`, the growth in assay [1] is 99.6%; in assay [2] it was 112%; in assay [3], 106%; in assay [4] it was 104%; in assay [5], 95.8%; in assay [6], 108%. Further, the growth is 112% in assay [7] and 100% in assay [8].

In the case of `COc1ccc2c(C3=C(c4c[nH]c5ccccc45)C(=O)N(O)C3=O)coc2c1`, the growth in assay [1] is 40.6%; in assay [2], 118%; in assay [3], 107%; in assay [4], 98.6%; in assay [5] it was 44.5%; in assay [6], 93.1%. Also, the figures for the growth in assay [7] and in assay [8] were 103% and 97.6%, respectively.

Regarding `COc1cc(NC2=C(Cl)C(=O)c3nc(C)ccc3C2=O)cc(OC)c1`, the growth in assay [1] was -56% (active); in assay [2], 24.1%; in assay [3] it was -87.4% (active); in assay [4] it was -90.2% (active); in assay [5] it was -51.7% (active); in assay [6], -97.8% (active). Also, the growth in assay [7] was 14.4%; in assay [8], 39.3%.

In the case of `O=C(c1cccc(F)c1)n1ccc2cc(NC(=S)Nc3cccnc3)ccc21`, the growth in assay [1] was 93.7%; in assay [2], 97.6%; in assay [3] it was 99%; in assay [4], 93.8%; in assay [5], 85.7%; in assay [6] it was 105%. In addition, the growth in assay [7] was 99.7%; in assay [8], 97.9%.

For the compound `O=C1c2c(c3c4cccnc4[nH]c3c3ccc4ccccc4c23)C(=O)N1CCN1CCNCC1`, the growth in assay [1] is 99.2%; in assay [2], 102%; in assay [3], 89.9%; in assay [4] it was 55.9%; in assay [5] it was 27.8%; in assay [6], 36.6%. The growth was 81.8% in assay [7] and 73.6% in assay [8].

As for `COc1ccc(OC)c(NC2=C(Cl)C(=O)C(C)=C(C)C2=O)c1`, the growth in assay [1] is -5.07% (active); in assay [2] it was 102%; in assay [3], 106%; in assay [4], 98.8%; in assay [5], 80.5%; in assay [6] it was 57.6%. Further, the growth in assay [7] was 108%; in assay [8] it was 93.8%.

`CCOC(=O)c1c(NC(=O)c2ccc(C(C)(C)C)cc2)sc2cc(OCCN3CCCCC3)ccc12`: the growth was 96.9% in assay [1]; 93% in assay [2]; 91.8% in assay [3]; 22.2% in assay [4]; 34.8% in assay [5]; 21.7% in assay [6]. Also, the growth in assay [7] is 87%; in assay [8] it was 51.1%.

As to `CCCCCCNC(=O)Oc1ccc(/C(=C(/C)c2ccc(OC)cc2)c2ccc(OCCN3CCCC3)cc2)cc1`, the growth in assay [1] was 59.7%; in assay [2] it was 84.3%; in assay [3] it was 74.4%; in assay [4], 62.6%; in assay [5], 18.2%; in assay [6] it was 31.4%. For the same compound, the growth in assay [7] is 87.9%; in assay [8] it was 82%.

On to `COc1ccc(-c2nc3cc(Cl)c(Cl)cc3n2CC(=O)N=Nc2c(O)[nH]c3ccc(Cl)cc23)cc1`, for which the growth was -14.4% (active) in assay [1]; 25.8% in assay [2]; 16.9% in assay [3]; 32.1% in assay [4]; 40% in assay [5]; 7.71% (active) in assay [6]. Besides, the growth in assay [7] is 29.8%; in assay [8] it was 59%.
